Test [1] is described as follows: small molecules captured by biotinylated probe aFSTL3 – biochemical, small-molecule microarray, fluorescence 635/667, stem cell growth factor project, primary screen (AID 1064).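 Note: measures binding of the biotinylated anti-FSTL3 antibody to printed compounds.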 Conditions: higher = more signal.
The nature of test [2]: binders from COS7 lysate, DM2A8 probe, primary screen, torsin A project, cell lysate, small-molecule microarray, fluorescence 635/667 (AID 1065). As to conditions: higher = more signal, COS7 lysate expressing mutant human TOR1A.
Test [3] in a line: small molecules captured by biotinylated probe aFGF2 – biochemical, small-molecule microarray, fluorescence 635/667, stem cell growth factor project, primary screen (AID 1067).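 Note: measures binding of biotinylated aFGF2 protein to printed compounds on slides; z-score merges feature fluorescence and signal-to-noise across triplicate slides.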 As to conditions: higher = more signal.
Test [4] is described as follows: small molecules captured by biotinylated probe aFGF10 – biochemical, small-molecule microarray, fluorescence 635/667, stem cell growth factor project, primary screen (AID 1071).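 Note: score merges 667 nm spot intensity and signal to noise from triplicate slides.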 Conditions: higher = more signal.
For test [5], the target named is Neurogenic locus notch homolog protein 2 (Homo sapiens) (UniProt Q04721). Kind of test: small molecules binding Notch2 protein – biochemical, small-molecule microarray, 635 nm fluorescence, stem cell growth factors, primary screen (AID 1073). As to conditions: higher = more signal.
In test [6] the target is Pro-neuregulin-1, membrane-bound isoform (Homo sapiens) (UniProt Q02297). As to the kind of experiment: small molecules binding neuregulin-1 protein – biochemical, small-molecule microarray, fluorescence 635/667, psychiatric disease protein project, primary screen (AID 1075).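 Note: score combines 667 nm spot fluorescence with signal to noise.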 Conditions: NRG1 binding, 635 nm fluorescence, higher = more signal.
Sequence of Pro-neuregulin-1, membrane-bound isoform (Homo sapiens) (Q02297 whole entry, looked up, the tested form may be a part, canonical isoform): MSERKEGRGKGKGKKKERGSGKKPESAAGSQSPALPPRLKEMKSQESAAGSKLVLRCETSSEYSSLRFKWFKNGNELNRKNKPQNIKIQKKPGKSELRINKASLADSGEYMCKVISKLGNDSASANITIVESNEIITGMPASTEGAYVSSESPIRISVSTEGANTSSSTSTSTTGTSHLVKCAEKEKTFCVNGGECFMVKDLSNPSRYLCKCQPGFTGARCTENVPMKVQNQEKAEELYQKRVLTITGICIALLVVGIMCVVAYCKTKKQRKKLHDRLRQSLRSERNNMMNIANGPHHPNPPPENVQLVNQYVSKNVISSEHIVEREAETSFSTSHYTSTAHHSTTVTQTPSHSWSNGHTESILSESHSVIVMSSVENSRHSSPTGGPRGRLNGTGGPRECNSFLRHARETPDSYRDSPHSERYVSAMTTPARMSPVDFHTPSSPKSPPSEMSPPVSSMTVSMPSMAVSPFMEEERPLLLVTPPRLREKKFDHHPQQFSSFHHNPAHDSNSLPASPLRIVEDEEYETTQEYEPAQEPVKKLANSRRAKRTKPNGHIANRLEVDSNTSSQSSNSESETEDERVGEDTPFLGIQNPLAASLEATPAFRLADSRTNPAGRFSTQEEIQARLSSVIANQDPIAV
The test system of test [7] is Neuregulin-1 EGF-like domain. As to the kind of experiment: small molecules binding NRG1 EGF domain – biochemical, small-molecule microarray, 635 nm fluorescence, primary screen (AID 1081).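 Note: binding of the protein to compounds printed on small-molecule microarray slides.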 As to conditions: higher = more signal.
Test [8] can be described thus: FRG1 expression reporter modulators in myotubes – cell-based, C2C12 myotubes, firefly/Renilla luciferase, luminescence, FRG1 inhibition for FSHD, primary screen (AID 1084). As to conditions: FRG1 promoter luciferase, higher = more signal, called active from +8 up or from −8 down.
Test [9] is described as follows: small molecules captured by biotinylated probe aFST – biochemical, small-molecule microarray, fluorescence 635/667, stem cell growth factor project, primary screen (AID 1086).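 Note: score merges 667 nm fluorescence with signal-to-noise of each printed compound spot.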 Conditions: higher = more signal.
The nature of test [10]: binders of probe aHhip on microarray, primary screen, stem cell growth factor project, biochemical, small-molecule microarray, fluorescence 635/667 (AID 1087).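 Note: score merges spot fluorescence at 667nm with spot signal to noise ratio.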 As to conditions: higher = more signal.
For test [11], the system named is PRMT1 (protein arginine N-methyltransferase 1). Kind of test: small molecules binding arginine methyltransferase PRMT1 – biochemical, small-molecule microarray, 635 nm fluorescence, primary screen (AID 1088).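 Note: binding of Prmt1 protein to compounds spotted on small-molecule microarray slides.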 Conditions: higher = more signal.
The nature of test [12]: growth effects on S. cerevisiae YJM789 – YJM789 clinical isolate, OD600, 24 h, basal, primary screen (AID 1089).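 Note: growth of clinical yeast isolate S. cerevisiae YJM 789 seeded 1000 cells per well; test concentration not given here.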 Conditions: higher = more signal, called active from +8 up or from −8 down.
A short description of test [13]: S. pombe growth modifiers, basal conditions – strain 972, OD600, 24 h, no modulator, primary screen (AID 1090).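 Note: basal condition with compound alone and no growth modifier present; test concentration not given here.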 As to conditions: S. pombe 972 growth, higher = more signal, called active from +8 up or from −8 down.
Test [14] is described as follows: budding yeast growth modifiers under rapamycin – strain BY4716, OD600, 96 h, primary screen (AID 1091). Note: test concentration not given here. As to conditions: S. cerevisiae BY4716 + rapamycin, higher = more signal, called active from +8 up or from −8 down.
Test [15] deals with Torsin-1A-interacting protein 2 (Homo sapiens) (UniProt Q8NFQ8). Kind of test: small molecules binding lysate-expressed LULL1 – cell lysate, human LULL1 lysate, 635/667 nm fluorescence, primary screen (AID 1092).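 Note: probe is lysate of COS7 cells overexpressing human LULL1; score merges per-feature 667 nm fluorescence with signal-to-noise.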 Conditions: small-molecule microarray, hLULL1 lysate binding, 635 nm fluorescence; higher = more signal.
Sequence of Torsin-1A-interacting protein 2 (Homo sapiens) (Q8NFQ8 whole entry, looked up): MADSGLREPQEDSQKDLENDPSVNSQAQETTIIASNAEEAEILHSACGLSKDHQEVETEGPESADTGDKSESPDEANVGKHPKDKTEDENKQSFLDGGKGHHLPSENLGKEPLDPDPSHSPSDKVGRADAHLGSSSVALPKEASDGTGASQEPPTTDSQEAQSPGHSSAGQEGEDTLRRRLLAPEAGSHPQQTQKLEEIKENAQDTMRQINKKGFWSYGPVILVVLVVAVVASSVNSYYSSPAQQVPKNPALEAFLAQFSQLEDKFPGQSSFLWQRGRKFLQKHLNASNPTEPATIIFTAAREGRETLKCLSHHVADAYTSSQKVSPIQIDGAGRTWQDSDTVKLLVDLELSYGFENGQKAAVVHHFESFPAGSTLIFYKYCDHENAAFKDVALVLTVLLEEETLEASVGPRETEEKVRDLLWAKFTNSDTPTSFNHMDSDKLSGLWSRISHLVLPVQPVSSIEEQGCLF
A short description of test [16]: optical density change of DRC41 E. coli – strain DRC41, OD650, 24 h, E. coli filamentation project, primary screen (AID 1093).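 Note: MC1000 strain lacking acrAB efflux and sulA so SOS filamentation is blocked; test concentration not given here.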 Conditions: E. coli DRC41 growth, higher = more signal, called active from +8 up or from −8 down.
The nature of test [17]: probe aLefty2 binding to arrayed compounds – biochemical, biotinylated probe, 635/667 nm fluorescence, primary screen (AID 1094).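 Note: score merges spot fluorescence near 667 nm with spot signal-to-noise ratio.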 Conditions: small-molecule microarray, higher = more signal.
Test [18] has as its system Noggin (protein binding on small-molecule microarray). As to the kind of experiment: small molecules binding Noggin protein – biochemical, 635/667 nm fluorescence, primary screen (AID 1095).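 Note: score merges 667 nm feature fluorescence with signal to noise over triplicate slides.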 Conditions: 635 nm fluorescence, higher = more signal.
Test [19] has as its target Neurogenic locus notch homolog protein 3 (Homo sapiens) (UniProt Q9UM47). As to the kind of experiment: small molecules binding NOTCH3 protein – biochemical, 635/667 nm fluorescence, primary screen (AID 1096). As to conditions: small-molecule microarray, 635 nm fluorescence, higher = more signal.
A short description of test [20]: probe aEGFR binding to arrayed compounds – biochemical, biotinylated probe, 635/667 nm fluorescence, primary screen (AID 1097).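 Note: probe is a biotinylated anti-EGFR antibody binding compounds printed on slides; score combines fluorescence near 667 nm and signal to noise of each spot.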 Conditions: small-molecule microarray, higher = more signal.

We go through five molecules from PubChem BioAssay.

Activity calls are given as the source filed them.

Sequence of Neurogenic locus notch homolog protein 3 (Homo sapiens) (Q9UM47 whole entry, looked up): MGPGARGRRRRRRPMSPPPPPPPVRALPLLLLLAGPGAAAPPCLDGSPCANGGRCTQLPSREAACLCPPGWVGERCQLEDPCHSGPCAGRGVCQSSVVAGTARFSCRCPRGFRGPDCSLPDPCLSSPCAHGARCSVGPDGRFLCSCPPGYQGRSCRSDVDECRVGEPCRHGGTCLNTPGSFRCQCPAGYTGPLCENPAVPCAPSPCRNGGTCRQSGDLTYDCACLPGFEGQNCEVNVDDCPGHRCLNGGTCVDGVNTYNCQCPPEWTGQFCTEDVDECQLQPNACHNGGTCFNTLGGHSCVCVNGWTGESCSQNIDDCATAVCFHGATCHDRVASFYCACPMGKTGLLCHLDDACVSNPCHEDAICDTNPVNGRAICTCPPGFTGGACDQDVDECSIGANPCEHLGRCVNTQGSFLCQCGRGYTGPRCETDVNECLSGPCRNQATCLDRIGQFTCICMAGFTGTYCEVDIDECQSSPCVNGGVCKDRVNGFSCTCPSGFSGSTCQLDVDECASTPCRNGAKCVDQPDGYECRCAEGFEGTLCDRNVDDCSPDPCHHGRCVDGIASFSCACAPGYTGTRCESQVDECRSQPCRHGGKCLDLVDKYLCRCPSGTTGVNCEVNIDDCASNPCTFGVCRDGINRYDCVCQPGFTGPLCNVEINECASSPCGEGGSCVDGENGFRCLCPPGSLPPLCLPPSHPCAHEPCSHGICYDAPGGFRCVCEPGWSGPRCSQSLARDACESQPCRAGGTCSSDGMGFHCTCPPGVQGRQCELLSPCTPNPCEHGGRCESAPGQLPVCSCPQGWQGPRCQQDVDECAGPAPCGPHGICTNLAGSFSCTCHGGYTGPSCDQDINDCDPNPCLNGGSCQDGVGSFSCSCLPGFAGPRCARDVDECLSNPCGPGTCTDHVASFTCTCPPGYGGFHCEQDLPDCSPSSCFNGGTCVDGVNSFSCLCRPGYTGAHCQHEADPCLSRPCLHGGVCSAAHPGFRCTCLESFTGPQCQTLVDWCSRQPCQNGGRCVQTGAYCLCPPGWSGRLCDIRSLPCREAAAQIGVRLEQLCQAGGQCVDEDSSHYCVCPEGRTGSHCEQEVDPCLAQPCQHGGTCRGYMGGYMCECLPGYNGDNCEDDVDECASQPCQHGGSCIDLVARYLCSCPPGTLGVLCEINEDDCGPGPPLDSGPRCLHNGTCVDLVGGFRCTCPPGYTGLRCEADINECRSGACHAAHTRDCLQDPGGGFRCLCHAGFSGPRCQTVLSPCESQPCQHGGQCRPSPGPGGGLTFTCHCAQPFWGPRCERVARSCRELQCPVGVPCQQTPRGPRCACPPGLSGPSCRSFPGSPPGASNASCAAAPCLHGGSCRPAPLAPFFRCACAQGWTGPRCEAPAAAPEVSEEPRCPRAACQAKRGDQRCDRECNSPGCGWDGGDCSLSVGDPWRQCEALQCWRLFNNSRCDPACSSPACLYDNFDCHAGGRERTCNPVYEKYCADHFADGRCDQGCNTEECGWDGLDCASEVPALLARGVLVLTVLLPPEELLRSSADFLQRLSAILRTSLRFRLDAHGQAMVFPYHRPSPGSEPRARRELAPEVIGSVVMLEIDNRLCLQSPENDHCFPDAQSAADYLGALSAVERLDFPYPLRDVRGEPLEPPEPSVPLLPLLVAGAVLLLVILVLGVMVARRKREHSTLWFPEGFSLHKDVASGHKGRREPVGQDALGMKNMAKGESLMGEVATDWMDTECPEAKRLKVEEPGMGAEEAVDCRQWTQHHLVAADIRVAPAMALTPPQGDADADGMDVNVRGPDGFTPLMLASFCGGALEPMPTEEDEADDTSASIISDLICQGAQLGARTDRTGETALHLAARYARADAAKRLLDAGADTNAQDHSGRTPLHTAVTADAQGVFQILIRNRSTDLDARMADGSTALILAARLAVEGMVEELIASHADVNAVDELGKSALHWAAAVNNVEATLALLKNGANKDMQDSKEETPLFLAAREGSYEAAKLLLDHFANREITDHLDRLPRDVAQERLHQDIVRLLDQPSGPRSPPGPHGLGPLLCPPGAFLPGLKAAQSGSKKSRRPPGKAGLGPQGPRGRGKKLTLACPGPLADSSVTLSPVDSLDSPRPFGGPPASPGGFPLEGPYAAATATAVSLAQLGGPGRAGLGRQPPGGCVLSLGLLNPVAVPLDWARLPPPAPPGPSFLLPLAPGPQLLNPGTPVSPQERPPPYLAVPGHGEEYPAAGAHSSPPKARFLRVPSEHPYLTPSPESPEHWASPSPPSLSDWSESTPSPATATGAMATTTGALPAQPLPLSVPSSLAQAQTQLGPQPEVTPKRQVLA

For `COc1ccc([Si](C)(C)[C@H]2[C@H](CC(=O)N3Cc4ccccc4C[C@H]3CO)O[C@@]3(C(=O)N(Cc4cccc(N5CCC5=O)c4)c4ccccc43)[C@@H]2C)cc1`, the composite z-score in [1] is -0.26; in [2], 0.479; in test [3], -0.07; in test [4], 0.726; in test [5], 0.793; in test [6], 0.871. In addition, the composite z-score in test [7] is 1.29; in test [9], 0.256; in test [10] it was -0.13; in test [11], 1.57; in [15], 2.26; in test [17], -0.12. For the same molecule, the composite z-score was 0.914 in test [18], 1.06 in [19] and 0.0478 in [20]. Further, the z-score is -2.41 (inactive) in test [8]; -0.441 (inactive) in test [12]; 0.716 (inactive) in test [13]; 1.98 (inactive) in test [14]; 0.192 (inactive) in [16].

As to `COCCOC(=O)N1C(=O)[C@@]2(c3cc(C#Cc4ccc(OC)cc4)ccc31)[C@H](c1ccccc1OCCO)N1[C@H](c3ccccc3)[C@H](c3ccccc3)OC(=O)[C@H]1[C@@H]2C(=O)NC[C@H](O)c1ccccc1`, the composite z-score is -0.532 in test [1]; 0.579 in [2]; -0.0744 in test [3]; 0.514 in test [4]; 1.09 in [5]; 1.12 in test [6]. Besides, the composite z-score in test [7] is 1.3; in test [9] it was 0.499; in test [10] it was -0.0346; in [11], 1.53; in test [15], 2.86; in [17], -0.0304. Further, the composite z-score in [18] is 1.17; in [19], 1.04; in [20], -0.0267. The z-score in [8] is 0.19 (inactive); in [12], 2.89 (inactive); in test [13], 2.09 (inactive); in test [14] it was 7.27 (inactive); in test [16], -0.0186 (inactive).

Regarding `C=C(COC)C(=O)CC[C@@H](OC(C)=O)c1ccc(CO)o1`, the composite z-score in test [1] was -0.263; in [2], 0.0091; in [3], -0.147; in test [4], 0.764; in [5], -0.102; in [6] it was -0.0949. The composite z-score in [7] is 0.611; in test [9], 0.316; in test [10], 0.142; in [11], 1.43; in test [15], -0.0809; in test [17], -0.117. The values for the composite z-score in [18], in [19] and in test [20] were 1.11, 0.612 and -0.0463, respectively. The z-score was 0.632 (inactive) in test [8]; -1.22 (inactive) in test [12]; -0.198 (inactive) in test [13]; -0.22 (inactive) in [14]; 0.433 (inactive) in test [16].

With `C=CCOC(=O)[C@H]1[C@@H]2C(=O)O[C@@H](c3ccccc3)[C@@H](c3ccccc3)N2[C@@H](c2ccc(OCCOC(=O)[C@@H]3C[C@@H]4C(=O)N[C@@H](CCCCNC(C)=O)C(=O)N4[C@@H]3c3ccc(O)cc3)cc2)[C@]12C(=O)Nc1ccccc12`, the composite z-score is -0.475 in test [1]; 0.973 in [2]; -0.0512 in test [3]; 0.483 in [4]; 0.795 in test [5]; 1.26 in test [6]. The composite z-score is 1.32 in test [7]; -0.0579 in [9]; 0.0176 in test [10]; 1.54 in test [11]; 2.6 in test [15]; 0.0025 in test [17]. Besides, the composite z-score was 1.14 in [18], 1.08 in [19] and -0.0625 in test [20]. In addition, the z-score is 0.159 (inactive) in test [8]; 1.7 (inactive) in test [12]; -0.133 (inactive) in [13]; 3.53 (inactive) in test [14]; -0.264 (inactive) in [16].

Regarding `COc1ccc(C#Cc2ccc3c(c2)[C@]2(C(=O)N3)[C@H](C(=O)Nc3nc4ccccc4s3)[C@H]3C(=O)O[C@H](c4ccccc4)[C@H](c4ccccc4)N3[C@@H]2c2ccc(O)cc2)cc1`, the composite z-score in test [1] was -0.433; in [2], 0.923; in test [3], 0.0956; in test [4], 1.13; in test [5], 1.29; in test [6], 1.38. Moreover, the composite z-score in [7] is 1.34; in test [9] it was 1.36; in test [10], -0.511; in test [11], 1.55; in test [15], 3.26; in test [17] it was -0.0353. Moreover, the composite z-score in [18] amounted to 1.82; in [19], 1.02; in [20], 0.398. Also, the z-score in [8] was 1.46 (inactive); in [12], 2.2 (inactive); in [13], 0.98 (inactive); in [14], 0.172 (inactive); in test [16], 0.943 (inactive).
